AGP1-GFP MLPCN = modulators of TOR pathway AGP1-GFP in S. cerevisiae; S. cerevisiae AGP1-GFP multiplex flow cytometry, 3 h; GFP as percent of DMSO wells; GFP response vs DMSO, % at 10 µM; actives 0.02% (n = 320,000); AID 2066;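 active = GFP response relative to DMSO above a set limit, near screen average plus 3 SD, cut at about 150% in these data; inconclusive = fewer than 70 cells counted for the yeast strain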;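 note: median GFP channel fluorescence of the gated AGP1 strain per well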
CIT2-GFP yeast = modulators of TOR pathway CIT2-GFP in S. cerevisiae; GFP response vs DMSO, % at 10 µM; S. cerevisiae CIT2-GFP strain, flow cytometry, 3 h; 100 means same as DMSO wells; actives 0.065% (n = 320,000);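 active = GFP response relative to DMSO above a set limit, near the screen mean plus 3 SD, cut at about 150% in these data; inconclusive = Fewer than 70 cells measured for a yeast strain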;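 note: ratio of well median GFP fluorescence to mean of DMSO wells on the plate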
LAP4 TOR yeast = yeast TOR pathway LAP4-GFP modulation. S. cerevisiae LAP4-GFP multiplex, flow cytometry GFP, 3 h; median GFP as percent of DMSO wells. AID 2023. GFP response vs DMSO, % at 10 µM. actives 0.34% (n = 320,000);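 active = GFP response vs DMSO above a set limit, about the screen mean plus 3 SD, cut at about 150% in these data; inconclusive = under 70 cell events counted for the yeast strain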
MEP2-GFP yeast = modulators of TOR pathway MEP2-GFP in S. cerevisiae; S. cerevisiae MEP2-GFP strain, flow cytometry GFP, 3 h; 100% = DMSO control level; GFP response vs DMSO, % at 10 µM; actives 0.51% (n = 330,000);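 active = GFP response versus DMSO above a set limit, roughly screen mean plus 3 SD, cut at about 180% in these data; inconclusive = fewer than 70 cells counted for a yeast strain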;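 note: median GFP fluorescence of the barcode-gated MEP2-GFP cells per well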
RPL19A-GFP yeast = modulators of TOR pathway RPL19A-GFP in S. cerevisiae; S. cerevisiae RPL19A-GFP strain, flow cytometry, 3 h; active compounds read low; actives 0.3% (n = 330,000); percent response vs DMSO, % at 10 µM;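 active = percent response vs DMSO below 50%; inconclusive = fewer than 70 events counted for the yeast strain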;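 note: median channel GFP fluorescence of the barcoded RPL19A-GFP strain; lower means less RPL19A-GFP as with rapamycin TOR inhibition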
Efflux pump mplx = blocks antifungal efflux pumps in multiplex yeast assay; S. cerevisiae Candida pump triplex, Nile Red efflux; AID 485275; actives 0.44% (n = 330,000); inhibition, % at 10 µM;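 active = plate passing quality check with inhibition over a set limit, or well fluorescence over plate mean plus 4 SD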;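 note: Nile Red retained in pooled yeast measured as flow cytometry median fluorescence; higher means more Nile Red kept so more efflux inhibition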
LAP4-GFP pick2 = yeast LAP4-GFP modulation, second cherry pick; GFP response vs DMSO, % at 10 µM; shares compounds with LAP4 TOR yeast; AID 2621; S. cerevisiae LAP4-GFP strain, flow cytometry GFP, 3 h; actives 20% (n = 590);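 active = GFP signal as percent of the solvent control above about 150%, meaning raised reporter expression, limit read from the data; inconclusive = fewer than 70 cells counted in the well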
MEP2-GFP pick2 = yeast MEP2-GFP modulation, second cherry pick. shares compounds with LAP4 TOR yeast. GFP response vs DMSO, % at 10 µM. S. cerevisiae MEP2-GFP strain, flow cytometry GFP, 3 h. AID 2622. actives 10% (n = 590);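 active = GFP signal above 150% of the solvent control wells, that is a rise of more than half; inconclusive = fewer than 70 yeast cells counted in the well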;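 note: median channel GFP fluorescence of all gated yeast cells per well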
RPL19A GFP CP2 = second confirmation of modulators of TOR reporter RPL19A-GFP in yeast; shares compounds with LAP4 TOR yeast; GFP response vs DMSO, % at 10 µM; actives 3% (n = 590); AID 2623; S. cerevisiae RPL19A-GFP strain, flow cytometry GFP, 3 h; active compounds read low; 100% means same as DMSO wells;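 active = under 65% GFP response relative to DMSO; inconclusive = yeast strain with under 70 measured events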;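 note: median GFP channel fluorescence per well over the all cells gate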
CIT2 GFP CP2 = reconfirmed modulator of CIT2-GFP TOR reporter in yeast | shares compounds with LAP4 TOR yeast | GFP response vs DMSO, % at 10 µM | actives 8% (n = 590) | S. cerevisiae CIT2-GFP strain, flow cytometry GFP, 3 h; DMSO control wells read 100%;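 active = GFP response vs DMSO above about 150%, limit read from the data; inconclusive = fewer than 70 events counted for a yeast strain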;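 note: median green fluorescence per well over all gated yeast cells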
AGP1-GFP pick2 = reconfirmed modulator of AGP1-GFP TOR reporter in yeast. AID 2643. 590 tested, under 10 active. shares compounds with LAP4 TOR yeast. percent response vs DMSO, % at 10 µM. S. cerevisiae AGP1-GFP strain, flow cytometry GFP, 3 h;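 active = over 150 percent of DMSO response; inconclusive = yeast strain measured with under 70 events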;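 note: median GFP channel fluorescence over all cells without mother daughter split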
s288c autofluor = yeast s288c autofluorescence artifact, counter-screen | shares compounds with LAP4 TOR yeast | S. cerevisiae s288c, 520 nm autofluorescence, flow cytometry, 3 h; active compounds read high; zero means same as solvent-only cells | fluorescence change (kMESF span) at 33 µM | 610 tested, under 10 active | AID 2757;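 active = fluorescence span over the dose series, or activity score, above about 33, limit read from the data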
Each line names hits and unclear results; the compound was inactive in the other large screens (follow-up assays come after a bar, where shown). In the library only some 1.3% were active in any assay of this set; here they are far more common.

CC(C)NC(=O)C1CCCN(S(=O)(=O)c2cccc3nonc23)C1 (stereo not given)	none
CN(C(=O)c1cccc(NC(=O)c2ccco2)c1)c1ccccc1	none
Cc1onc(-c2ccccc2)c1C(=O)NC(=S)NNC(=O)c1ccncc1	none
CC1(C)C(=O)Nc2ccccc2N1C(=O)COc1ccccc1C#N	LAP4 TOR yeast 158 | LAP4-GFP pick2 inactive | MEP2-GFP pick2 inactive | RPL19A GFP CP2 inactive | CIT2 GFP CP2 inactive | AGP1-GFP pick2 inactive
Oc1c(CN2CCCCC2)cc(Br)c2cccnc12	LAP4 TOR yeast 227 | s288c autofluor inactive
Cc1ccc(NC(=O)C(C)OC(=O)/C=C/c2ccccc2)cc1S(=O)(=O)N1CCOCC1 (stereo not given)	none
CC(=O)Nc1ccc(S(=O)(=O)N2CCC(C(N)=O)(N3CCCCC3)CC2)cc1	none
CC(C)C(C(=O)NC1CCCC1)N(Cc1ccco1)C(=O)CNS(=O)(=O)c1ccccc1 (stereo not given)	none
Oc1ccc(CNc2ccccc2)c2cccnc12	none | LAP4-GFP pick2 inactive | MEP2-GFP pick2 inactive | RPL19A GFP CP2 inactive | CIT2 GFP CP2 inactive | AGP1-GFP pick2 inactive | s288c autofluor inactive
O=C(CCN1CCCCC1)c1ccccc1	none
Cc1cc(C)c2c(c1)/C(=C/C(=O)c1ccc(Br)s1)C(=O)N2	none | s288c autofluor inactive
Cc1ccccc1[C@@]1(C)ON(c2ccccc2C(F)(F)F)C1=O	none | LAP4-GFP pick2 inactive | MEP2-GFP pick2 inactive | RPL19A GFP CP2 inactive | CIT2 GFP CP2 inactive | AGP1-GFP pick2 inactive | s288c autofluor inactive
O=C(CSc1ccccc1C(=O)O)NC12CC3CC(CC(C3)C1)C2	none
Cc1ccc(N/N=C(\C#N)C(N)=S)c(C)c1	LAP4 TOR yeast 161.0 | LAP4-GFP pick2 166.3 | MEP2-GFP pick2 218.3 | RPL19A GFP CP2 inactive | CIT2 GFP CP2 inactive | AGP1-GFP pick2 inactive | s288c autofluor inactive
CCc1cc(C(=O)Nc2nc(-c3ccccn3)cs2)sc1C	LAP4 TOR yeast 208 | LAP4-GFP pick2 156 | MEP2-GFP pick2 inactive | RPL19A GFP CP2 inactive | CIT2 GFP CP2 inactive | AGP1-GFP pick2 inactive | s288c autofluor inactive
COC(=O)c1ccc(CSc2nc3c(c(=O)n2-c2ccc(C)cc2)SCC3)o1	LAP4 TOR yeast 171.6 | LAP4-GFP pick2 inactive | MEP2-GFP pick2 inactive | RPL19A GFP CP2 inactive | CIT2 GFP CP2 inactive | AGP1-GFP pick2 inactive
CCOc1ccccc1N(CC(=O)NC1CCCCC1)C(=O)CCC(=O)Nc1nccs1	none
O=C1N(c2ccccc2C(F)(F)F)O[C@]1(c1ccccc1)C1CCCC1	none | LAP4-GFP pick2 inactive | MEP2-GFP pick2 inactive | RPL19A GFP CP2 inactive | CIT2 GFP CP2 inactive | AGP1-GFP pick2 inactive | s288c autofluor inactive
O=S(=O)(NCCCCCNS(=O)(=O)c1c(F)cccc1F)c1ccc2c(c1)OCCO2	none
CCc1ccc2c(c1)/C(=C/C(=O)c1cccs1)C(=O)N2	LAP4 TOR yeast 169.4 | s288c autofluor inactive
CC(=O)C[C@H](O)CC(=O)[C@@H]1OC(=O)[C@H](C)C/C=C\Cc2ccccc21	none
Cc1cccc2c1NC(=O)/C2=C\C(=O)c1cccs1	LAP4 TOR yeast 185.3 | s288c autofluor inactive
CCC1Nc2ncnc(N3CCN(c4ccccn4)CC3)c2N(Cc2ccc(Cl)cc2)C1=O (stereo not given)	none
CC(C)CC(=O)c1c(O)c(C=O)c(O)c2c1O[C@@]1(C)[C@@H](C2)C[C@H]2C[C@@H]1C2(C)C	none
O=C1C=CC[C@H](/C=C/C[C@@H](O)C[C@H](O)CCc2ccccc2)O1	none
CCc1ccc2c(c1)/C(=N/N(C)C(=S)NC)C(=O)N2	none
COc1cc(/C=C/c2ccc3c(Br)cc(Br)c(O)c3n2)ccc1O	LAP4 TOR yeast 163.8 | s288c autofluor inactive
O=C(NCc1ccc(F)cc1)C1CCN(S(=O)(=O)N2CCCC2)CC1	AGP1-GFP MLPCN inconclusive, CIT2-GFP yeast inconclusive, LAP4 TOR yeast inconclusive, MEP2-GFP yeast inconclusive, RPL19A-GFP yeast inconclusive
O=C(CCc1ccccc1)Nc1ccc2c(c1)C(=O)OC2	none
N/C(=N\OC(=O)c1cccc(Br)c1)c1ccccc1	LAP4 TOR yeast 178.2 | s288c autofluor inactive
COc1ccc(CCN(C)C(=O)CSc2nnc(-c3ccco3)o2)cc1OC	none
CC[C@@]1(c2ccccc2OC)ON(c2ccccc2C(F)(F)F)C1=O	none | LAP4-GFP pick2 inactive | MEP2-GFP pick2 inactive | RPL19A GFP CP2 inactive | CIT2 GFP CP2 inactive | AGP1-GFP pick2 inactive | s288c autofluor inactive
CCOC(=O)/C(=C\c1cn(C)c2ccccc12)[N+](=O)[O-]	LAP4 TOR yeast 207.2 | s288c autofluor inactive
O=Cc1cccc(OC(=O)Nc2ccccc2)c1	none
CC1CCN(S(=O)(=O)N2CCCC(C(=O)NCc3ccc(F)cc3)C2)CC1 (stereo not given)	none | LAP4-GFP pick2 inactive | MEP2-GFP pick2 inactive | RPL19A GFP CP2 inactive | CIT2 GFP CP2 inactive | AGP1-GFP pick2 inactive
CCc1ccc(C(=O)/C=C/c2ccc([N+](=O)[O-])o2)cc1	CIT2-GFP yeast 155, LAP4 TOR yeast 215, MEP2-GFP yeast 185 | s288c autofluor inactive
Cc1ccc(CN2C(=O)[C@H]3Cc4c([nH]c5ccccc45)C(C)(C)N3C2=O)cc1	LAP4 TOR yeast 155.7 | LAP4-GFP pick2 inactive | MEP2-GFP pick2 inactive | RPL19A GFP CP2 inactive | CIT2 GFP CP2 inactive | AGP1-GFP pick2 inactive
Cc1ccc2nc(-c3cccnc3SCC(=O)N3c4ccccc4CC3C)[nH]c2c1 (stereo not given)	none
O=C(COc1c(Br)cc(Br)c2cccnc12)N1CCc2ccccc2C1	LAP4 TOR yeast 157 | s288c autofluor inactive
Cc1cc(Br)c2c(c1)/C(=C/C(=O)c1cccs1)C(=O)N2	none (no result: CIT2-GFP yeast) | s288c autofluor inactive

High-throughput results deposited in PubChem by NMMLSC.
